Results reported in PubChem BioAssay.
Active and inactive are the calls of the source. Unless noted, the rule behind the calls is not given here.

How the values were obtained:
[1] = HepG2 liver cancer cell viability effects, profiling panel, resazurin fluorescence, 24 h, PK04 Diversity Set (AID 1172); conditions: higher = more signal
[2] = basal S. cerevisiae growth modulation, no modifier, primary screen, OD600, strain BY4716, 24 h, basal condition (AID 1173); conditions: OD600, 24 h, higher = more signal, called active from +8 up or from −8 down
[3] = MM1S myeloma cell viability, profiling panel, resazurin fluorescence, basal, 24 h, PK04 Diversity Set (AID 1174); conditions: higher = more signal, called active from +8 up or from −8 down;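 note: MM1S multiple myeloma cell line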
[4] = molecular target: Dihydroorotate dehydrogenase (quinone), mitochondrial (Plasmodium falciparum (isolate 3D7)) (UniProt Q08210); assay: PfDHODH enzyme inhibitors, primary screen, biochemical, C-terminal His tag, absorbance 600 nm (AID 1175); conditions: DCIP absorbance 600 nm, higher = more signal, called active from +8 up or from −8 down;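 note: recombinant parasite enzyme with a five histidine tag at its C terminus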
[5] = P. aeruginosa biofilm formation inhibitors, primary screen, strain PAO1, LB-PBS medium, absorbance 600 nm (AID 1176); conditions: P. aeruginosa PAO1 growth/biofilm, A600, 12 h; higher = more signal
[6] = S. cerevisiae RM11-1a growth modifiers, primary screen, strain RM11-1a, OD600, basal, 24 h (AID 1177); conditions: OD600, 24 h, higher = more signal, called active from +8 up or from −8 down;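 note: cultures grown under basal conditions with no added stressor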
[7] = E. coli acrAB mutant growth effects, primary screen, E. coli filamentation inducers, strain DRC39, OD650, 24 h (AID 1178); conditions: higher = more signal, called active from +8 up or from −8 down;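 note: growth measured as culture turbidity by optical density at 650 nm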
[8] = E. coli acrAB mutant growth effects, primary screen, E. coli filamentation inducers, strain DRC39, OD650, 48 h (AID 1179);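 note: screen aims at cell division blockers that make cells filament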; conditions: E. coli DRC39 delta-acrAB growth, higher = more signal, called active from +8 up or from −8 down
[9] = RPMI8226 myeloma cell viability, profiling panel, resazurin fluorescence, basal, 24 h, PK04 Diversity Set (AID 1180); conditions: higher = more signal;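 note: RPMI8826 multiple myeloma cell line at 5000 cells per well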
[10] = molecular target: E3 ubiquitin-protein ligase XIAP (Homo sapiens) (UniProt P98170); assay: XIAP binders, primary screen, biophysical, small-molecule microarray, fluorescence 635 nm (AID 1181); conditions: small-molecule microarray binding, higher = more signal;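 note: score merges 667 nm emission and signal to noise over triplicate slides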
[11] = test system: XIP peptide (Xip251-270) binding; assay: small-molecule binders of XIP peptide, primary screen, biochemical, small-molecule microarray, fluorescence 635/667 nm, 0.1 µg/mL protein (AID 1182); conditions: fluorescent protein binding, 635 nm, higher = more signal, called active from +8 up or from −8 down
XIP peptide (Xip251-270) = assay: small-molecule binders of XIP peptide, primary screen, biochemical, small-molecule microarray, fluorescence 635/667 nm, 0.5 µg/mL protein (AID 1183); conditions: small-molecule microarray binding, fluorescence 635 nm; higher = more signal
[12] = Plasmodium falciparum growth inhibition, primary screen, strain 3D7, DAPI fluorescence, 100 nL (AID 1184);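 note: parasites grown inside human red blood cells in medium with human serum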; conditions: P. falciparum 3D7 growth, 3 d, higher = more signal
[13] = molecular target: Homeobox protein Hox-A13 (Mus musculus) (UniProt Q62424); assay: inhibitors of HoxA13-DNA binding, primary screen, biochemical, fluorescence polarization, labeled oligonucleotide (AID 1185); conditions: 15 min, higher = more signal, called active from +8 up or from −8 down
[14] = inhibitors of hydroxyurea-induced Chk1 phosphorylation, primary screen, imaging, HeLa, phospho-Chk1 antibody, percent positive cells (AID 1186); conditions: hydroxyurea-induced phospho-Chk1 immunofluorescence imaging, higher = more signal
[15] = inhibitors of hydroxyurea-induced Chk1 phosphorylation, primary screen, imaging, HeLa, phospho-Chk1 nuclear intensity (AID 1187); conditions: hydroxyurea-induced phospho-Chk1 immunofluorescence imaging, higher = more signal

Chain of Homeobox protein Hox-A13 (Mus musculus) (Q62424 whole entry, looked up): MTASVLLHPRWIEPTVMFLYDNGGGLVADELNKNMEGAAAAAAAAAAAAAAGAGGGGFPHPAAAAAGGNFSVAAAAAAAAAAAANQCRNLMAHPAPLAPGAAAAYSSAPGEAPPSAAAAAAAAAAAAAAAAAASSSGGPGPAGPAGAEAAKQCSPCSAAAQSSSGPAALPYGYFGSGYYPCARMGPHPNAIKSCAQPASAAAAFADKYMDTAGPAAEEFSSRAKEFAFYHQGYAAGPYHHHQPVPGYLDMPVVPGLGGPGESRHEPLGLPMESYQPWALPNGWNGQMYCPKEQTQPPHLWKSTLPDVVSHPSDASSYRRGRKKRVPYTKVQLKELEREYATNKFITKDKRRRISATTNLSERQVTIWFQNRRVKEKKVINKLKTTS
Chain of E3 ubiquitin-protein ligase XIAP (Homo sapiens) (P98170 whole entry, looked up): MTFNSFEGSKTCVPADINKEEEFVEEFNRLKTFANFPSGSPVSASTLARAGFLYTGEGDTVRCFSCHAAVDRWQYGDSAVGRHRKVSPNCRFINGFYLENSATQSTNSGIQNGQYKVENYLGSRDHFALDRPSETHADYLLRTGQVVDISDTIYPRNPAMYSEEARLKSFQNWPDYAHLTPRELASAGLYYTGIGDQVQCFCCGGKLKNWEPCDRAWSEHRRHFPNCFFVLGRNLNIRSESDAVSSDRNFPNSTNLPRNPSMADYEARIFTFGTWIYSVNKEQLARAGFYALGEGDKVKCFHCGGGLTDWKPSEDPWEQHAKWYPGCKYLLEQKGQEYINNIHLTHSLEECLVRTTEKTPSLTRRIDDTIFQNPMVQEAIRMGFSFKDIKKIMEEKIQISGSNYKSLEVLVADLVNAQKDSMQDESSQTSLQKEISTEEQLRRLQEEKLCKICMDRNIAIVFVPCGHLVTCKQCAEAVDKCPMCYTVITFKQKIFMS
Chain of Dihydroorotate dehydrogenase (quinone), mitochondrial (Plasmodium falciparum (isolate 3D7)) (Q08210 whole entry, looked up): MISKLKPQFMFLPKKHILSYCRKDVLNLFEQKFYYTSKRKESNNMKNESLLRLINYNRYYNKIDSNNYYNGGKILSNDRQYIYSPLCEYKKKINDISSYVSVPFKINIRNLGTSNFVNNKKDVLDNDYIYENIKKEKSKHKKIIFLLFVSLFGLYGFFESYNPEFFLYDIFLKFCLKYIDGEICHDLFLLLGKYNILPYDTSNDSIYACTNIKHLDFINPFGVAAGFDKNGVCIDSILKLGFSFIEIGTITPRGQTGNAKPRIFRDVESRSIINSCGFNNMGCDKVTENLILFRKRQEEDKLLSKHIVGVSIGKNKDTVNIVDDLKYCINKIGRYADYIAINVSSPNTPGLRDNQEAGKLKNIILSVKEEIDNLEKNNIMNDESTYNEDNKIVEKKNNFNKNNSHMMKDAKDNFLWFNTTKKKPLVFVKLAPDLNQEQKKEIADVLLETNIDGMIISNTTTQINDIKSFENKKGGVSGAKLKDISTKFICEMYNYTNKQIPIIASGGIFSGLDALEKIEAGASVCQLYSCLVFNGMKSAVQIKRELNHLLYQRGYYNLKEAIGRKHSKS

SMILES	z-score [1]	z-score [2]	z-score [3]	composite z-score [4]	z-score [5]	z-score [6]	z-score [7]	z-score [8]	z-score [9]	composite z-score [10]	composite z-score [11]	composite z-score (XIP peptide (Xip251-270))	z-score [12]	z-score [13]	z-score [14]	z-score [15]
CCN(CC)c1ccc(N2CC=CC34O[C@@H]5C=CCCOC(=O)C5[C@H]3C(=O)N(CCCO)[C@@H]4C2=O)cc1 (some centres undefined)	-0.704	-1.25 (inactive)	0.61 (inactive)	-0.429 (inactive)	0.525 (inactive)	-0.294 (inactive)	1.21 (inactive)	0.764 (inactive)	0.237	-0.516	-0.658 (inactive)	-0.588	-1.49	-3.95 (inactive)	-0.28 (inactive)	-0.816 (inactive)
O=S(=O)(NCCCO)c1ccc(Br)cc1	0.304	-0.476 (inactive)	0.261 (inactive)	-1.62 (inactive)	-0.236 (inactive)	-0.482 (inactive)	1.68 (inactive)	2.3 (inactive)	0.461	0.0441	-0.2 (inactive)	0.0425	0.327	0.533 (inactive)	-0.868 (inactive)	-0.953 (inactive)
C=CC[C@@]1(C(=O)NCc2ccccc2)N=C(c2ccc(OCCCO)cc2)O[C@@H]1c1ccccc1CN=[N+]=[N-]	-0.46	1.36 (inactive)	-1.89 (inactive)	1.63 (inactive)	1.1 (inactive)	2.33 (inactive)	0.537 (inactive)	-0.793 (inactive)	-1.45	0.404	-0.0368 (inactive)	0.496	-2.28	-10.5 (active)	0.168 (inactive)	0.43 (inactive)
C=CC[C@]1(C(=O)NCCN2CCOCC2)N=C(c2ccc(OCCCO)cc2)O[C@H]1c1ccccc1N=[N+]=[N-]	-0.153	-1.51 (inactive)	0.0032 (inactive)	0.918 (inactive)	-0.251 (inactive)	0.393 (inactive)	2.29 (inactive)	0.746 (inactive)	-0.414	0.113	3.25 (inactive)	0.819	-2.27	-3.35 (inactive)	-0.56 (inactive)	-0.265 (inactive)
CC1CC/C=C\[C@H]2OC34C=CCN(c5ccc6ccccc6c5)C(=O)[C@H]3N(CCCCCO)C(=O)[C@@H]4C2C(=O)O1 (some centres undefined)	-0.304	-0.317 (inactive)	-0.634 (inactive)	-0.164 (inactive)	-0.484 (inactive)	-0.122 (inactive)	0.11 (inactive)	0.312 (inactive)	-0.0986	-0.471	1.37 (inactive)	-0.165	-0.0643	-6.06 (inactive)	0.549 (inactive)	-0.382 (inactive)
O=c1cccc(-c2ccc3ccccc3c2)o1	-0.321	-16.1 (active)	0.2 (inactive)	-1.14 (inactive)	-0.281 (inactive)	-2.6 (inactive)	0.632 (inactive)	0.159 (inactive)	0.37	0.0754	-0.644 (inactive)	-0.688	1	-1 (inactive)	-0.319 (inactive)	-0.587 (inactive)
CCCCC(=O)N(Cc1ccccc1F)[C@@H]1CC(C(=O)NCCO)=C[C@H](Oc2c(I)cc(CO)cc2OC)[C@H]1O	-0.796	-2.51 (inactive)	-0.137 (inactive)	-1.63 (inactive)	-0.447 (inactive)	1.65 (inactive)	0.754 (inactive)	0.266 (inactive)	-0.0533	0.344	0.466 (inactive)	0.704	-1.66	-7.53 (inactive)	0.148 (inactive)	0.545 (inactive)
COCCOC(=O)N1C(=O)[C@@]2(c3cc(C#Cc4ccc(OC)cc4)ccc31)[C@H](C(N)=O)[C@H]1C(=O)O[C@H](c3ccccc3)[C@H](c3ccccc3)N1[C@@H]2c1ccc(O)cc1	-0.0716	-0.823 (inactive)	0.277 (inactive)	-0.265 (inactive)	0.886 (inactive)	-0.0047 (inactive)	-0.102 (inactive)	0.236 (inactive)	-0.394	0.0849	-0.0197 (inactive)	0.0645	-1.69	2.03 (inactive)	-0.0863 (inactive)	0.243 (inactive)
C=CCNC(=O)[C@H]1[C@@H]2C(=O)O[C@@H](c3ccccc3)[C@@H](c3ccccc3)N2[C@@H](c2ccc(O)cc2)[C@]12C(=O)Nc1ccc(C#Cc3ccc(OC)cc3)cc12	-1.56	0.885 (inactive)	-1.57 (inactive)	-27 (active)	0.971 (inactive)	1.14 (inactive)	0.461 (inactive)	0.0221 (inactive)	-3.24	-0.0022	0.292 (inactive)	0.779	-0.785	-1.91 (inactive)	0.0407 (inactive)	0.277 (inactive)
C=C[C@H](C)[C@H](OC(=O)Nc1ccc(OC)cc1)c1ccc(O)c2ccccc12	-0.475	-18.5 (active)	-2.68 (inactive)	-1.79 (inactive)	0.908 (inactive)	-17 (active)	0.405 (inactive)	-0.0111 (inactive)	-2.21	-0.003	0.79 (inactive)	-0.147	-0.767	-4.27 (inactive)	-0.33 (inactive)	-0.382 (inactive)
CN(C)CCCC[C@@H]1NC(=O)[C@@H]2C[C@H](C(=O)NCCCCCCN)[C@H](c3ccc(O)cc3)N2C1=O	-1.14	0.531 (inactive)	0.427 (inactive)	-2.06 (inactive)	0.643 (inactive)	0.793 (inactive)	0.254 (inactive)	-0.234 (inactive)	0.109	-0.157	0.674 (inactive)	0.0252	0.0094	-2.65 (inactive)	0.136 (inactive)	-0.366 (inactive)
O=C1NC(=O)C2C1C=CC(C(O)c1cccs1)N2Nc1ccccn1 (centres undefined)	-0.687	0.0408 (inactive)	-1.71 (inactive)	0.566 (inactive)	0.916 (inactive)	0.623 (inactive)	-0.0795 (inactive)	0.0691 (inactive)	0.398	0.174	1.43 (inactive)	0.438	0.197	-5.03 (inactive)	-0.0367 (inactive)	-0.263 (inactive)
Cc1c(NC(=O)/C(C#N)=C/C=C/c2ccccc2)c(=O)n(-c2ccccc2)n1C	-0.0273	-0.0874 (inactive)	-0.335 (inactive)	0.316 (inactive)	0.242 (inactive)	-0.74 (inactive)	1.39 (inactive)	0.0139 (inactive)	0.161	0.313	-0.3 (inactive)	0.559	-0.582	-1.5 (inactive)	0.062 (inactive)	0.214 (inactive)
COC(=O)[C@@]1(Cc2ccccc2)[C@H]2c3cc(C(=O)N(C)C)n(Cc4cc(F)c(F)c(F)c4)c3C[C@H]2CN1C(=O)c1ccccc1	0.0126	0.989 (inactive)	-0.402 (inactive)	-0.258 (inactive)	-0.0019 (inactive)	0.968 (inactive)	0.194 (inactive)	0.322 (inactive)	-0.963	0.272	-0.218 (inactive)	0.0006	-1.52	-4 (inactive)	-0.217 (inactive)	-0.227 (inactive)
O=P(NCC1(CC2(c3ccccc3)CO2)CC1)(c1ccccc1)c1ccccc1 (centres undefined)	-0.293	1.19 (inactive)	-0.242 (inactive)	-0.402 (inactive)	0.191 (inactive)	2.7 (inactive)	-0.191 (inactive)	-0.0173 (inactive)	0.0301	-0.102	0.588 (inactive)	0.822	0.561	-3.26 (inactive)	-0.124 (inactive)	-0.208 (inactive)
O=C1O[C@@H](c2ccccc2)[C@@H](c2ccccc2)N2[C@@H](c3ccc(O)cc3)[C@]3(C(=O)Nc4ccc(C#CCCO)cc43)[C@@H](C(=O)O)[C@H]12	0.259	-1.01 (inactive)	0.519 (inactive)	-2.07 (inactive)	0.201 (inactive)	-0.261 (inactive)	0.151 (inactive)	0.67 (inactive)	0.545	0.511	0.665 (inactive)	0.785	-0.63	-4.56 (inactive)	0.0686 (inactive)	0.632 (inactive)
O=C(CS)NCCCCCNC(=O)[C@H]1C[C@H]2C(=O)N[C@@H](Cc3ccccc3)C(=O)N2[C@H]1c1cccc(OCCO)c1	0.219	-0.525 (inactive)	0.782 (inactive)	0.761 (inactive)	0.932 (inactive)	-0.572 (inactive)	1.94 (inactive)	1.68 (inactive)	0.889	0.0585	0.296 (inactive)	0.812	0.0332	-2.76 (inactive)	0.0034 (inactive)	0.483 (inactive)
CN(C)CCCCNC(=O)[C@@H]1C[C@@H]2C(=O)N[C@@H](CCCCN)C(=O)N2[C@@H]1c1cccc(OCCO)c1	0.0914	-0.191 (inactive)	-0.332 (inactive)	-0.318 (inactive)	0.836 (inactive)	-0.147 (inactive)	-0.383 (inactive)	-1 (inactive)	-0.165	-0.32	0.388 (inactive)	0.566	-0.114	-3.47 (inactive)	-0.833 (inactive)	-0.838 (inactive)
CCOC(=O)C1=CC[C@@H](c2cccc(Cl)c2)N(S(=O)(=O)c2ccc(C)cc2)[C@H]1c1ccc(C#N)cc1	0.697	2.09 (inactive)	-0.39 (inactive)	0.21 (inactive)	1.68 (inactive)	0.834 (inactive)	-0.905 (inactive)	-0.314 (inactive)	-1.42	-0.38	0.197 (inactive)	0.73	-2.12	1.05 (inactive)	0.645 (inactive)	-0.118 (inactive)
